# Experimental data as given in the supplement of paper PMC8728848.
# The entries come from a sample that favours the strongest signals as a whole.
# B1: Epa20 (Candida glabrata) (protein)
# chain: MGSSHHHHHHSSGLVPRGSHMASSNIPNNYPLGCSNKYSGHLPGLKMELYSYNYVNPRHPDPQNPGKLDQLYDPNLLGTYECFDSSYKDINYPRVGYKSKTLIGRSDGVSGILNFNFVPPWGCMPQKGQLPPAYNFKSNITLSNFTMILFGYFKPKISGNHIFSLHGDDLIYLNFGAGNAFDCCRQESSADNFGNYQAFSLWGINWEKKTLTVYLDMNTYYPIRIFYNNRDYQAIFNFSFKTEFDSSPVIDFQDYFFFLRDIDGGCPGEV
# Key:
# Assay in all cases: glycan array binding signal (z-score within array); higher = stronger binding
# Settings in all cases: glycan notation: IUPAC condensed, linker removed
# [1] = target: Fuc(a1-2)Gal(b1-3)GalNAc(a1-3)[Fuc(a1-2)]Gal(b1-4)GlcNAc
# In short: (§1)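 The binding signal is a Z-score computed within each array and averaged over linkers. Arrays of the same protein sequence at different concentrations or buffers were also averaged together. Data originate from 3228 arrays in the Consortium for Functional Glycomics database, kept only where the protein sequence was available.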
# [2] = target: Fuc(a1-2)Gal(b1-4)Fuc(a1-3)]GlcNAc(b1-2)Man(a1-3)[Fuc(a1-2)Gal(b1-4)[Fuc(a1-3)]GlcNAc(b1-2)Man(a1-6)]Man(b1-4)GlcNAc(b1-4)GlcNAc
# In short: as §1
# [3] = target: Fuc(a1-2)Gal(b1-4)GlcNAc(b1-2)Man(a1-3)[Fuc(a1-2)Gal(b1-4)GlcNAc(b1-2)Man(a1-6)]Man(b1-4)GlcNAc(b1-4)[Fuc(a1-6)]GlcNAc
# In short: as §1
# [4] = target: Fuc(a1-2)Gal(b1-4)GlcNAc(b1-3)GalNAc
# In short: as §1
# [5] = target: Fuc(a1-2)Gal(b1-4)[Fuc(a1-3)]GlcNAc(b1-3)GalNAc
# In short: as §1
# [6] = target: Fuc(a1-2)[Gal(a1-3)]Gal(b1-3)GalNAc(b1-3)Gal(a1-4)Gal(b1-4)Glc
# In short: as §1
# [7] = target: Fuc(a1-2)[GalNAc(a1-3)]Gal
# In short: as §1
# [8] = target: Fuc(a1-2)[GalNAc(a1-3)]Gal(b1-4)[Fuc(a1-3)]GlcNAc(b1-3)GalNAc
# In short: as §1
# [9] = target: Fuc(a1-3)[Gal(b1-4)]GlcNAc(b1-2)Man(a1-3)[Fuc(a1-3)[Gal(b1-4)]GlcNAc(b1-2)Man(a1-6)]Man(b1-4)GlcNAc(b1-4)[Fuc(a1-6)]GlcNAc
# In short: as §1
# [10] = target: Gal(b1-2)Gal
# In short: as §1
# [11] = target: Gal(b1-3)GlcNAc
# In short: as §1
# [12] = target: Gal(b1-3)GlcNAc(b1-2)Man
# In short: as §1
# [13] = target: Gal(b1-3)GlcNAc(b1-2)Man(a1-3)[Gal(b1-3)GlcNAc(b1-2)Man(a1-6)]Man(b1-4)GlcNAc(b1-4)GlcNAc
# In short: as §1
# [14] = target: Gal(b1-3)GlcNAc(b1-3)Gal(b1-4)Glc
# In short: as §1
# [15] = target: Gal(b1-3)[Fuc(a1-4)]GlcNAc(b1-3)Gal(b1-3)[Fuc(a1-4)]GlcNAc
# In short: as §1
# [16] = target: Gal(b1-4)GlcNAc(b1-2)Man
# In short: as §1
# [17] = target: Gal(b1-4)GlcNAc(b1-2)Man(a1-3)[Gal(b1-4)GlcNAc(b1-2)Man(a1-6)]Man(b1-4)GlcNAc(b1-4)GlcNAc
# In short: as §1
# [18] = target: Gal(b1-4)GlcNAc(b1-2)[Gal(b1-4)GlcNAc(b1-6)]Man(a1-6)[GlcNAc(b1-4)][Gal(b1-4)GlcNAc(b1-2)Man(a1-3)]Man(b1-4)GlcNAc(b1-4)GlcNAc
# In short: as §1
# [19] = target: Gal(b1-4)GlcNAc(b1-3)Gal(b1-4)GlcNAc
# In short: as §1
# [20] = target: Gal(b1-4)GlcNAc(b1-3)Gal(b1-4)GlcNAc(b1-3)Gal(b1-4)GlcNAc(b1-2)Man(a1-3)[Gal(b1-4)GlcNAc(b1-3)Gal(b1-4)GlcNAc(b1-3)Gal(b1-4)GlcNAc(b1-2)Man(a1-6)]Man(b1-4)GlcNAc(b1-4)GlcNAc
# In short: as §1
# [21] = target: Gal(b1-4)GlcNAc(b1-3)Gal(b1-4)GlcNAc(b1-3)Gal(b1-4)GlcNAc(b1-3)Gal(b1-4)GlcNAc(b1-3)Gal(b1-4)GlcNAc(b1-2)Man(a1-3)[Gal(b1-4)GlcNAc(b1-3)Gal(b1-4)GlcNAc(b1-3)Gal(b1-4)GlcNAc(b1-3)Gal(b1-4)GlcNAc(b1-3)Gal(b1-4)GlcNAc(b1-2)Man(a1-6)]Man(b1-4)GlcNAc(b1-4)[Fuc(a1-6)]GlcNAc
# In short: as §1
# [22] = target: Gal3S(b1-3)GlcNAc
# In short: as §1
# [23] = target: Gal3S(b1-3)[Fuc(a1-4)]GlcNAc
# In short: as §1
# [24] = target: Gal6S(b1-4)GlcNAc6S
# In short: as §1
# [25] = target: GlcNAc(a1-4)Gal(b1-4)GlcNAc(b1-3)Gal(b1-4)[Fuc(a1-3)]GlcNAc(b1-3)Gal(b1-4)[Fuc(a1-3)]GlcNAc
# In short: as §1
# [26] = target: GlcNAc(b1-2)[GlcNAc(b1-4)]Man(a1-3)[GlcNAc(b1-2)Man(a1-6)]Man(b1-4)GlcNAc(b1-4)GlcNAc
# In short: as §1
# [27] = target: GlcNAc(b1-3)Gal(b1-4)GlcNAc(b1-3)[GlcNAc(b1-3)Gal(b1-4)GlcNAc(b1-3)]GalNAc
# In short: as §1
# [28] = target: Kdn(a2-3)Gal(b1-4)[Fuc(a1-3)]GlcNAc
# In short: as §1
# [29] = target: Neu5Ac(a2-3)Gal(b1-3)GlcNAc(b1-3)Gal(b1-3)GlcNAc
# In short: as §1
# [30] = target: Neu5Ac(a2-3)Gal(b1-3)[Neu5Ac(a2-6)]GlcNAc(b1-3)[Fuc(a1-3)[Gal(b1-4)]GlcNAc(b1-6)]Gal(b1-4)Glc
# In short: as §1
# [31] = target: Neu5Ac(a2-3)Gal(b1-4)GlcNAc(b1-2)Man(a1-3)[Neu5Ac(a2-6)Gal(b1-4)GlcNAc(b1-2)Man(a1-6)]Man(b1-4)GlcNAc(b1-4)GlcNAc
# In short: as §1
# [32] = target: Neu5Ac(a2-3)Gal(b1-4)GlcNAc(b1-3)Gal(b1-3)GlcNAc
# In short: as §1
# [33] = target: Neu5Ac(a2-3)Gal(b1-4)GlcNAc(b1-3)Gal(b1-4)GlcNAc(b1-3)Gal(b1-4)GlcNAc(b1-2)Man(a1-3)[Neu5Ac(a2-3)Gal(b1-4)GlcNAc(b1-3)Gal(b1-4)GlcNAc(b1-3)Gal(b1-4)GlcNAc(b1-2)Man(a1-6)]GalNAc
# In short: as §1
# [34] = target: Neu5Ac(a2-3)Gal(b1-4)GlcNAc(b1-3)Gal(b1-4)GlcNAc(b1-3)[Neu5Ac(a2-3)Gal(b1-4)GlcNAc(b1-3)Gal(b1-4)GlcNAc(b1-6)]GalNAc
# In short: as §1
# [35] = target: Neu5Ac(a2-3)Gal(b1-4)GlcNAc(b1-3)[Neu5Ac(a2-3)Gal(b1-4)GlcNAc(b1-6)]GalNAc
# In short: as §1
# [36] = target: Neu5Ac(a2-3)Gal(b1-4)[Fuc(a1-3)]GlcNAc(b1-3)GalNAc
# In short: as §1
# [37] = target: Neu5Ac(a2-6)Gal(b1-4)GlcNAc(b1-2)Man(a1-3)[GlcNAc(b1-4)][Neu5Ac(a2-6)Gal(b1-4)GlcNAc(b1-2)Man(a1-6)]Man(b1-4)GlcNAc(b1-4)GlcNAc
# In short: as §1
# [38] = target: Neu5Ac(a2-6)Gal(b1-4)GlcNAc(b1-2)Man(a1-3)[Man(a1-6)]Man(b1-4)GlcNAc(b1-4)GlcNAc
# In short: as §1
# [39] = target: Neu5Ac(a2-6)Gal(b1-4)GlcNAc(b1-2)Man(a1-6)Man(b1-4)GlcNAc(b1-4)GlcNAc
# In short: as §1
# [40] = target: Neu5Ac(a2-6)Gal(b1-4)GlcNAc(b1-3)Gal(b1-4)GlcNAc(b1-3)Gal(b1-4)GlcNAc(b1-2)Man(a1-3)[Neu5Ac(a2-6)Gal(b1-4)GlcNAc(b1-3)Gal(b1-4)GlcNAc(b1-3)Gal(b1-4)GlcNAc(b1-2)Man(a1-6)]GalNAc
# In short: as §1
binder,measurement,setting,value
B1,glycan array binding signal (z-score),[1],-0.278
same,glycan array binding signal (z-score),[2],3.16
same,glycan array binding signal (z-score),[3],-0.005
same,glycan array binding signal (z-score),[4],-0.072
same,glycan array binding signal (z-score),[5],4.96
same,glycan array binding signal (z-score),[6],-0.067
same,glycan array binding signal (z-score),[7],-0.452
same,glycan array binding signal (z-score),[8],3.14
same,glycan array binding signal (z-score),[9],0.822
same,glycan array binding signal (z-score),[10],-0.763
same,glycan array binding signal (z-score),[11],-0.446
same,glycan array binding signal (z-score),[12],0.049
same,glycan array binding signal (z-score),[13],0.704
same,glycan array binding signal (z-score),[14],-0.669
same,glycan array binding signal (z-score),[15],-0.28
same,glycan array binding signal (z-score),[16],-0.114
same,glycan array binding signal (z-score),[17],-0.534
same,glycan array binding signal (z-score),[18],-0.48
same,glycan array binding signal (z-score),[19],-0.384
same,glycan array binding signal (z-score),[20],3.18
same,glycan array binding signal (z-score),[21],6.07
same,glycan array binding signal (z-score),[22],-0.241
same,glycan array binding signal (z-score),[23],0.569
same,glycan array binding signal (z-score),[24],0.939
same,glycan array binding signal (z-score),[25],0.435
same,glycan array binding signal (z-score),[26],-0.31
same,glycan array binding signal (z-score),[27],0.532
same,glycan array binding signal (z-score),[28],0.229
same,glycan array binding signal (z-score),[29],-0.76
same,glycan array binding signal (z-score),[30],2.49
same,glycan array binding signal (z-score),[31],-0.493
same,glycan array binding signal (z-score),[32],-0.463
same,glycan array binding signal (z-score),[33],2.75
same,glycan array binding signal (z-score),[34],4.06
same,glycan array binding signal (z-score),[35],2.82
same,glycan array binding signal (z-score),[36],2.98
same,glycan array binding signal (z-score),[37],-0.397
same,glycan array binding signal (z-score),[38],0.402
same,glycan array binding signal (z-score),[39],-0.108
same,glycan array binding signal (z-score),[40],3.97
